The list is not random: actives were taken first. Their share in the collection is about 0.86%.
AmpC detergent: qHTS Inhibitors of AmpC Beta-Lactamase (assay with detergent); P00811; Potency, µM (titrated, usually from 114 µM), for the others: top-dose activity change, negative = inhibition, actives largely listed as inhibitors; AmpC hydrolysis of nitrocefin, absorbance 480 nm, 0.01% Triton; 0.041% of 370,000 active;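 further: 0% = no-compound wells and -100% = no-enzyme wells; nearly all actives have a fitted effect of over 25% in size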
Target sequence (P00811 whole entry, looked up): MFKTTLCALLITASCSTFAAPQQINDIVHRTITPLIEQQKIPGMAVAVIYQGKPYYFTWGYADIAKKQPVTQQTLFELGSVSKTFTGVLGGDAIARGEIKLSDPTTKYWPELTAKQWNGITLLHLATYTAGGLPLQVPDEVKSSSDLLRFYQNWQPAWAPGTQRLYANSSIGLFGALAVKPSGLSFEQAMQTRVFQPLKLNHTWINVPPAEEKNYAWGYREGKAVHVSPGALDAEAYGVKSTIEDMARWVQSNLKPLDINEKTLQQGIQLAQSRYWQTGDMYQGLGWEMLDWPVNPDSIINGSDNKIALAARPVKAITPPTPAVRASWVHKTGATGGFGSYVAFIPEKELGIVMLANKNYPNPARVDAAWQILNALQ
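20 mM phosphate pH 7.0 + 0.01% (detergent screen) or 0.0001% Triton X-100; 5.3 nM AmpC reagent; cpd preinc 15 min RT; nitrocefin (800 uM stock) to start; A480 q20 s × 4 min; Activity was normalised to no-enzyme and no-compound control wells.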
AmpC inh no detg: qHTS Inhibitors of AmpC Beta-Lactamase (assay without detergent); Potency, µM (highest dose often 57.1 µM), inactives show at the highest dose activity change, negative = inhibition, actives largely listed as inhibitors; 0.52% of 330,000 active; AID 485341, 2010; P00811; AmpC nitrocefin hydrolysis, absorbance 480 nm, 0.0001% Triton;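 further: plate controls were no compound for no effect and no enzyme for full effect; nearly all actives have a fitted effect of over 20% in size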
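AmpC (5.3 nM in the dispensed reagent) in 20 mM phosphate pH 7.0 with 0.01% (detergent screen) or 0.0001% Triton X-100 was preincubated with compounds for 15 min at room temperature. Nitrocefin was then added from an 800 uM solution, and hydrolysis was followed at 480 nm.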
AMA1-RON2 inh: qHTS for Inhibitors of AMA1-RON; Towards Development of Antimalarial Drug Lead: Primary Screen; 0.2% of 360,000 active; Plasmodium falciparum AMA1 (3D7) - RON2 peptide interaction; AlphaScreen AMA1-biotinylated RON2 peptide binding; Potency, µM (doses to about 58.2 µM), for the others: top-dose activity change, negative = inhibition, most hits filed as inhibitors;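 further: 0% = vehicle wells and -100% = peptide control; nearly all actives have a fitted effect of over 45% in size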
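AMA1 (3D7) with his tag at 25 nM final met compounds first, then biotinylated RON2 peptide at 25 nM; detection used donor plus acceptor beads, 10 µg/mL apiece, read by AlphaScreen after 30 min at room temperature.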
NS1 inh: qHTS Assay for Inhibitors of Influenza NS1 Protein Function; AID 2326, 2010; 0.4% of 270,000 active; Potency, µM (top dose mostly 46.1 µM), for the others: top-dose activity, positive = more growth; calls by dose curve; further: actives are rising curves; nearly all actives have a fitted effect of over 50% in size
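OD600 was taken as the measure of yeast growth restored by compound in an NS1-expressing S. cerevisiae strain. Cells had been washed out of glucose medium and diluted 1:100 into galactose -URA medium, pH 6.0.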
* = called active by the depositor; ? = inconclusive; / = no result shown; [ ] = another dose, or the depositor's remark. Unless noted, the call rests on the fitted dose curve; in most records, active means well fitted curve in the direction sought with a large enough effect; inconclusive means small, poorly fitted or top-dose-only effect, or another doubt; inactive means no such curve, though single readings can be large; an effect the other way counts as inactive or inconclusive. Potency means the concentration at half of the fitted maximal effect.

SMILES | AmpC detergent | AmpC inh no detg | AMA1-RON2 inh | NS1 inh
O=C(OCc1ccc([N+](=O)[O-])cc1)c1cc(=O)c2ccccc2o1 | -15% | -12% | 1% | 6%
Cc1ccc(NC(=O)CN2C(=O)S/C(=C\c3cc(C)n(C)c3C)C2=O)cc1 | -10% | -28% | -9% | 5%
CCOC(=O)N1CCC(NC(=O)Cn2cc3c(n2)CCCC3)CC1 | ? | 2.8µM* | -19% | -18%
Cc1ccc(C(CC(=O)c2ccc(Cl)cc2)C(=O)O)cc1 (stereo not given) | -3% | -16% | 8% | /
NC(=O)[C@H]1CC2(CC(c3cccc(NC(=O)COc4ccc(Cl)cc4)c3)=NO2)CN1C(=O)c1ccc(Cl)cc1 (stereo not given in full) | -10% | 122% | 20% | -33%
O=[N+]([O-])c1ccccc1Nc1ccccc1 | 3% | -21% | 10µM* | -5%
CCc1ccccc1N1CSC2=C(C#N)C(c3ccccc3F)CC(=O)N2C1 (stereo not given) | 4% | -34% | 25% | 0.89µM*
O=C1S/C(=C\C=C\c2ccco2)C(=O)N1c1ccc(O)cc1 | -3% | 32µM* | 1%[11.6 µM] | 11%
CCOC(=O)N1CCC(Nc2cc(C)nc3c(-c4ccccc4OC)c(C)nn23)CC1 | -13% | 28µM* | 0% | -67%
Cn1c2c(c(=O)[nH]c1=O)C(c1cccc(O)c1)C1=C(N2)c2ccccc2C1=O (stereo not given) | 2% | -31% | 5% | 3%
Cc1cc(NS(=O)(=O)c2ccc(NC(=O)c3oc4ccccc4c3C)cc2)no1 | -5% | ? | 30µM* | -21%
Cc1ccc(C)c(/C=N/n2cc(-c3ccccc3)[nH]c2=S)c1 | -13% | 16µM* | 31% | /
Cc1nc(-c2ccc(S(=O)(=O)NCc3cccnc3)s2)cs1 | 3% | -6% | -11% | -3%
CN(C)c1ccc(NC(=O)c2ccc(COc3cccc(Cl)c3)o2)cc1 | -4% | -12% | 28µM* | -39%
Cc1ccc(S(=O)(=O)N2CCC(c3ccncc3)CC2)c(C)c1 | 5% | / | / | /
Cc1ccc(NC(=O)C(OC(=O)c2ccc(O)cc2)c2ccccc2)cc1Cl (stereo not given) | -3% | 7.1µM* | 7% | -1%
Cn1cc(C(=O)NCc2ccccc2)c(=O)c2cc(S(=O)(=O)N3CCOCC3)ccc21 | 2% | / | / | /
CNC1=C(N(C(C)=O)c2ccc(Br)cc2)C(=O)c2ccccc2C1=O | ? | -14% | -1% | -39%
O=C1c2ccccc2C(=O)N1Cc1ccc2c(c1)OCO2 | -1% | -22% | 0% | -27%
N#CC1=C(N)SC(N)=C(C#N)C1c1cccc(Oc2ccccc2)c1 | -4% | 25µM* | 73% | -10%
Cc1ccc(-n2c(=O)c3c4c(sc3n(Cc3ccccc3C)c2=O)CCC4)cc1C | -1% | / | / | /
CC(C)C(=O)NC(c1ccco1)c1ccc2cccnc2c1O (stereo not given) | -12% | -26% | 20µM* | -61%
COc1ccccc1NC(=O)c1ccc(S(=O)(=O)N2CCCC2)cc1 | -12% | -2% | -7% | -14%
COC(=O)CSc1nnc([C@H](Cc2ccccc2)NC(=O)OC(C)(C)C)o1 | -14% | 22% | 5% | 0%
CCOc1ccc(CCNC(=O)CCCn2nc(C)c3sc4ccccc4c3c2=O)cc1OCC | 0% | / | / | /
SMILES | AmpC detergent | AmpC inh no detg | AMA1-RON2 inh | NS1 inh
O=C(Nc1cccc(C(F)(F)F)c1)c1cccnc1N1CCN(c2ccccc2)CC1 | 4% | 78% | 30µM* | 17%
Cc1nc(N)ncc1-c1ccc2c(c1)OCO2 | 0% | -16% | 2% | 0%
Cc1cc(C)n(-c2nc3ccccc3nc2N2CCN(c3cccc(C(F)(F)F)c3)CC2)n1 | 17% | / | / | /
CCOc1ccc(-c2cn(-c3cccc(SC)c3)c(=O)[nH]2)cc1 | -13% | 35µM* | -1% | -2%
Cc1sc(-n2c(C)cc(/C=C3\SC(=S)NC3=O)c2C)c(C#N)c1C | -6% | 14µM* | 36% | -23%
COc1cc(OC)c2c(-c3ccccc3)cc(=O)oc2c1C(CCN1CCOCC1)c1ccc(N(C)C)cc1 (stereo not given) | / | 177% | 28µM* | /
Cc1ccc(C2(C)NC(=O)N(CC(=O)c3ccc(Cl)s3)C2=O)cc1 (stereo not given) | -9% | 28µM* | 0% | 10%
CN(C)c1ccc(N=Cc2cccn2C)cc1 | -3% | 2% | 22µM* | -10%

High-throughput results as filed in PubChem BioAssay.
